# Reference: PubChem BioAssay (NCATS)
# Inconclusive results are not listed. Active and inactive are the calls of the source. Calls follow the shape of the dose curve; as a rule, active = well fitted cell-killing curve with a large enough effect; inconclusive = small, poorly fitted or top-dose-only effect; inactive = flat fitted curve, though single readings scatter.
# Experiment: qHTS of pediatric cancer cell lines to identify multiple opportunities for drug repurposing: Primary screen for DAOY cells (AID 1347090); also: nearly all actives have a fitted effect of over 55% in size;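 as to activity change, negative = cytotoxic: plate controls were DMSO for no effect and bortezomib for full effect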
# Settings: DAOY medulloblastoma viability, CellTiter-Glo luminescence, 48 h; series mostly up to 46 µM; activity change, negative = cytotoxic: at the top concentration
# Outline: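 Eight- or eleven-point concentration series, 48 h treatment at 37 degrees C in growth media; readout CellTiter-Glo luminescence. Potency and efficacy were taken from the concentration-response curves.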
# Potency is read from the fitted curve at half-maximal effect.
Structure (SMILES),"activity change, negative = cytotoxic",Potency
Nc1ccc(O)c(C(=O)O)c1,3.2% (inactive),
CC(C(=O)O)c1ccc2c(c1)[nH]c1ccc(Cl)cc12 (configuration not stated),-14.4% (inactive),
COC(=O)c1nc(Cl)c(Cl)nc1N,,1.33 µM (active)
CN1CCN(c2cc3c(nn2)Oc2ccccc2N3C)CC1,-3.04% [at 16.1 µM] (inactive),
O=Cc1ccc(O)c(O)c1O,2.26% (inactive),
O=C(O)Cc1ccc(-c2ccccc2)cc1,2.66% (inactive),
N=C1N=C(N)c2cc3ccccc3cc21,,24.3 µM (active)
